The results in this text go back to PubChem BioAssay (NCI).

Test [1] in a line: NCI Yeast Anticancer Drug Screen. Data for the rad50 strain (AID 155).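 Note: 0% = growth of vehicle-only cultures of the same strain.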 The following applies: S. cerevisiae rad50 strain growth inhibition; at 50.0 µM; active compounds read high. In short, it runs like this: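 Vehicle-treated cultures provide the reference for the growth inhibition reported for compound-exposed, repair-deficient yeast.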
Test [2] can be described thus: NCI Yeast Anticancer Drug Screen. Data for the mec2-1 strain (AID 157). The following applies: S. cerevisiae mec2-1 strain, at 50.0 µM, active compounds read high. In short, it runs like this:
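Each compound was tested on mec2-1 yeast, a strain altered in DNA damage repair or cell cycle control. Growth inhibition is reported relative to vehicle.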

Test [3] can be described thus: NCI Yeast Anticancer Drug Screen. Data for the sgs1 mgt1 strain (AID 161).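 Note: 0% = growth of cultures given vehicle only.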 The following applies: S. cerevisiae sgs1 mgt1 strain, at 50.0 µM, active compounds read high. Summed up:
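Read-out: growth inhibition vs vehicle controls. Cells: mutant yeast strain deficient in DNA damage repair.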

A short description of test [4]: NCI Yeast Anticancer Drug Screen. Data for the cln2 rad14 strain (AID 165).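 Note: 0% = growth equal to vehicle treated cultures.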 The following applies: S. cerevisiae cln2 rad14 strain, at 50.0 µM, active compounds read high. In short, it runs like this: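 Test compounds were added to cln2 rad14 yeast cultures; inhibition of growth was then determined by comparison with vehicle treatment.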
The nature of test [5]: NCI Yeast Anticancer Drug Screen. Data for the bub3 strain (AID 167). The following applies: S. cerevisiae bub3 mutant strain, at 50.0 µM, active compounds read high. Summed up: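 Mutant yeast screening strain plus compound; vehicle-treated cultures serve as the 0% inhibition reference.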
A short description of test [6]: NCI Yeast Anticancer Drug Screen. Data for the mlh1 rad18 strain (AID 175). The following applies: S. cerevisiae mlh1 rad18 strain growth inhibition; at 50.0 µM; active compounds read high. Summed up: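 Inhibition values reflect reduced growth of mutant yeast versus vehicle-treated controls following compound exposure; the mutations affect DNA damage repair.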

Compounds without any hit were thinned out: in the full panel of roughly 79,000, 15% have a hit. Unmarked numbers belong to inactive results. Activity calls are given as the source filed them. Cut-off read from the data, not from the text of the source: active = growth inhibition above about 70%; inactive = the rest.

With `CCCCSCCC(N)P(=O)(O)O` (stereo not given), the growth inhibition in test [1] is -68.8%; in test [2], -62.4%; in test [3], -42.4%; in test [4], 2.8%; in test [5] it was -15.2%; in test [6], -44.1%.
For `CC1(C)[C@@H]2CC[C@]1(C)[C@H](OC(=O)C(Cl)(Cl)Cl)C2`, the growth inhibition is -16.6% in test [1]; -5.35% in test [2]; -9.65% in test [3]; -19.3% in test [4]; 26.8% in test [5]; 9.75% in test [6].
As to `Cc1cc(N(CCCl)CCCl)ccc1CN1CCCN(Cc2ccc(N(CCCl)CCCl)cc2C)C1c1ccccc1O`, the growth inhibition is 0.25% in test [1]; 14.5% in test [2]; 11.1% in test [3]; -4.5% in test [4]; 0.05% in test [5]; 31.9% in test [6].
`COc1cc(CC(C)N)ccc1O` (stereo not given): the growth inhibition in test [1] is 7.9%; in test [2] it was -9.4%; in test [3], -14.2%; in test [4] it was -46.4%; in test [5], 21.6%; in test [6] it was -18.4%.
For `CCC1(CCNC(=O)CNC(C)=O)C(=O)NC(=O)NC1=O`, the growth inhibition in test [1] was 3.3%; in test [2], -6.45%; in test [3] it was 10.2%; in test [4], -45.1%; in test [5], 10.9%; in test [6] it was 10.2%.
For `ClCCCCCCCCCCCl`, the growth inhibition in test [1] was 10.9%; in test [2] it was -2.55%; in test [3], -13.2%; in test [4] it was -11.8%; in test [5] it was -15.2%; in test [6], -8.8%.
Turning to `COc1ccc(/C=C/c2cc(OC)c3c(c2)OCO3)cc1O`, the growth inhibition was 4.4% in test [1]; 5.45% in test [2]; -9.55% in test [3]; 0.9% in test [4]; 1.7% in test [5]; -7.75% in test [6].
As for `CC(=O)CC(C)=O.CC(=O)CC(C)=O.[Ni]`, the growth inhibition is -39% in test [1]; -31.4% in test [2]; -1.1% in test [3]; 31.1% in test [4]; -6.35% in test [5]; -25.4% in test [6].
With `CCN(CC)CCn1ncc2c(N)ncnc21`, the growth inhibition in test [1] was -0.25%; in test [2], -9%; in test [3], -26.4%; in test [4], -19.6%; in test [5], -22.8%; in test [6], -1.15%.
Turning to `O=C(O)C1C(C(=O)O)C2(Cl)C(Cl)=C(Cl)C1(Cl)C2(Cl)Cl.[Cd]` (stereo not given), the growth inhibition in test [1] was 61.4%; in test [2], 13.9%; in test [3], -0.2%; in test [4], -14.7%; in test [5], -6.75%; in test [6], 19.4%.
Consider `COc1ccccc1N=Nc1cccc[c]1[Hg][Cl]`, for which the growth inhibition in test [1] is 98.2% (active); in test [2] it was 99% (active); in test [3], 98.7% (active); in test [4] it was 98.7% (active); in test [5], 98% (active); in test [6], 98.3% (active).
In the case of `O=[N+]([O-])c1ccc(O)c(CBr)c1`, the growth inhibition in test [1] is 35.5%; in test [2], -5.15%; in test [3], 7.55%; in test [4], 18.6%; in test [5], 13.9%; in test [6] it was 4.95%.
As to `CCCCOC(=O)C(O)CF` (stereo not given), the growth inhibition was -25.2% in test [1]; -10.1% in test [2]; -0.25% in test [3]; 1.6% in test [4]; 1.05% in test [5]; -29.6% in test [6].
On to `CC[CH2][Sn](=[O])[c]1ccccc1`, for which the growth inhibition is 61.6% in test [1]; 72% (active) in test [2]; 57.1% in test [3]; 42.3% in test [4]; 50.6% in test [5]; 78.2% (active) in test [6].
Take `O=[N+]([O-])O.[Sm]`: the growth inhibition in test [1] was 12.3%; in test [2], 3.95%; in test [3], 26.8%; in test [4], 17.1%; in test [5] it was 15.7%; in test [6], -18.4%.
`CCCC[P+](C#Cc1ccccc1)(CCCC)CCCC`: the growth inhibition in test [1] was 8.65%; in test [2] it was 3.5%; in test [3], 9.5%; in test [4], 3.75%; in test [5], -3.2%; in test [6] it was 2%.
With `C[CH2][Sn]([CH2]C)([O]c1cccccc1=O)[O]c1cccccc1=O`, the growth inhibition in test [1] was 87.1% (active); in test [2], 18.8%; in test [3] it was 94.2% (active); in test [4], -15.6%; in test [5] it was 7.8%; in test [6] it was 52.5%.
Turning to `COP1(=O)Oc2ccccc2C(=O)C(C(F)(F)F)(C(F)(F)F)O1` (stereo not given), the growth inhibition in test [1] was -16.9%; in test [2] it was -1.6%; in test [3] it was -15.8%; in test [4] it was 5.05%; in test [5], -20.2%; in test [6] it was -34.1%.
As for `C[CH2][Sn]([CH2]C)([O]C(=O)c1ccc(F)cc1)[O]C(=O)c1ccc(F)cc1`, the growth inhibition is 30.5% in test [1]; 17.7% in test [2]; 38.5% in test [3]; 15.1% in test [4]; 15.2% in test [5]; 17.6% in test [6].
With `C[N+](C)(C)CC1CCCCC1=O` (stereo not given), the growth inhibition in test [1] is 24.1%; in test [2] it was 11.6%; in test [3], 17.9%; in test [4] it was 21.8%; in test [5] it was 11.7%; in test [6] it was 44.5%.
